# Compound activity deposited in PubChem BioAssay by National Center for Advancing Translational Sciences (NCATS).
# Hits are enriched below; roughly 19% of the tested compounds scored in any of these assays.
# IL1B secr inh – qHTS for Inhibitors of Inflammasome Signaling: IL-1-beta AlphaLISA Primary Screen | THP-1 LPS/ATP IL-1B secretion, AlphaLISA, 16 h; hits give low values | activity change, % at 57.5 µM | 360,000 tested, 4.7% active | AID 743279, 2014; in the data active means activity change below about -50%; inconclusive means mostly about -30% to -49%
#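 Secreted IL-1B measured by AlphaLISA bead assay after 16 h compound exposure of THP-1 cells; compounds (final up to 57.5 uM) added 1 h before LPS (250 ng/mL) and ATP (1.25 mM) stimulation; lower signal means less secretion.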
# TDP1 cell noCPT – qHTS for Inhibitors of human tyrosyl-DNA phosphodiesterase 1 (TDP1): qHTS in cells in absence of CPT. DT40 Tdp1-/- hTDP1 cells, no CPT, ATP luminescence, 48 h. Potency, µM (highest dose often 46.2 µM), without a hit: at the highest dose activity change, negative = growth inhibition, most hits filed as inhibitors. 420,000 tested, 15% active; further: potency means the concentration at half of the fitted maximal effect; nearly all actives have a fitted effect of over 55% in size
#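 Growth of hTDP1-complemented DT40 Tdp1-knockout cells is measured by ATP luminescence after at least 48 hr compound exposure at 37 °C, with DMSO substituting for the 20 nM CPT used in the parallel screen.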
# HT1080-NT tox – qHTS for induction of synthetic lethality in tumor cells producing 2HG: qHTS for the HT-1080-NT fibrosarcoma cell line. 360,000 tested, 1.6% active. Potency, µM (titrated, usually from 46.1 µM), without a hit: at the top dose activity, negative = less viability, most hits filed as cytotoxic. HT-1080-NT fibrosarcoma viability, CellTiter-Glo ATP luminescence, 48 h;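 further: NT is the 2HG producing partner of a matched IDH1 knockdown line; potency means the concentration at half of the fitted maximal effect; 0% = DMSO-treated cells and -100% = media-only wells without cells; nearly all actives have a fitted effect of over 55% in size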
#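 HT-1080-NT; 750 cells/well; 5% FBS RPMI; 48 h compound, 37 degrees C; CellTiter-Glo luminescence; curve fitting and curve-class assignment.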
# HT1080 IDH1KD tx – qHTS for induction of synthetic lethality in tumor cells producing 2HG: qHTS for the HT-1080-IDH1KD cell line | HT-1080 IDH1 knockdown viability, ATP luminescence, 48 h | Potency, µM (doses to about 46.1 µM), inactives show top-dose activity, negative = toxicity, actives largely listed as cytotoxic | 360,000 tested, 2% active | AID 686971, 2013;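 further: potency means the concentration at half of the fitted maximal effect; 0% = DMSO wells and -100% = cell-free medium wells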
#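 Viability of IDH1-knockdown HT-1080 fibrosarcoma cells was assessed by CellTiter-Glo after 48 h at 37 °C with titrated compound; concentration-effect curves were classified by fit quality and response size.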
# DT40 TDP1 CPT – qHTS for Inhibitors of human tyrosyl-DNA phosphodiesterase 1 (TDP1): qHTS in cells in presence of CPT. chicken DT40 Tdp1-/-;hTDP1 cells + 20 nM CPT, ATP luminescence, 48 h. Potency, µM (top dose mostly 46.2 µM), inactives show top-dose activity change, negative = growth inhibition, actives largely listed as inhibitors. 420,000 tested, 12% active; further: potency means the concentration at half of the fitted maximal effect; nearly all actives have a fitted effect of over 55% in size
#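 Chicken DT40 Tdp1-/- cells stably complemented with human TDP1 were seeded at 400 cells/well in medium containing 20 nM camptothecin, exposed to pin-transferred compounds, and grown at 37 °C for at least 48 hr. Viability was read as ATP luminescence.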
# ELG1 repair inh – qHTS screen for small molecules that inhibit ELG1-dependent DNA repair in human embryonic kidney (HEK293T) cells expressing luciferase-tagged ELG1. AID 504467, 2011. HEK293T ELG1-luciferase reporter, luminescence, 16 h; DNA damage induced by 5-fluorouridine. 330,000 tested, 2.3% active. Potency, µM (doses to about 46.1 µM), for the others: top-dose activity change, negative = inhibition, hits mostly inhibitors; further: potency means the concentration at half of the fitted maximal effect; nearly all actives have a fitted effect of over 55% in size
#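 Reporter activity after DNA damage by 5-fluorouridine is monitored. Compound-treated cells incubate 16 hr at 37 °C, then ONE-Glo is added for 30 min before luminescence reading.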
# * hit, by the source's call; ? = inconclusive; nt = no result given; [ ] = another dose, or the depositor's remark. Unless noted, the call rests on the fitted dose curve; in most records, active means well fitted curve in the direction sought with a large enough effect; inconclusive means small, poorly fitted or top-dose-only effect, or another doubt; inactive means no such curve, though single readings can be large; an effect the other way counts as inactive or inconclusive. Unless noted, on the % scale 0 is the no-effect control and ±100 the full control effect.
SMILES,IL1B secr inh,TDP1 cell noCPT,HT1080-NT tox,HT1080 IDH1KD tx,DT40 TDP1 CPT,ELG1 repair inh
COc1ccc(NC(=O)c2ccc(NC(=O)C(C)C)cc2)c([N+](=O)[O-])c1,6.0,2.3%,3.1%,-4.0%,-4.3%,9.9%
O=C1CCCc2[nH]c3cccc(/C(=C/c4ccccc4)c4ccccc4)c3c21,-1.0,18.4µM*,-17.1%,-6.8%,?,-2.5%
Cc1cc(C)c(NC(=O)/C(=C/c2ccccc2)c2ccccc2)c(C)c1,0.0,20.6µM*,-21.4%,1.8%,23.1µM*,10.3%
CC1CC(C)CN(C(C)C(=O)Nc2cc(S(=O)(=O)N3CCCCC3)ccc2Cl)C1 (stereo unspecified),-15.3,14.6µM*,-4.7%,-2.5%,?,4.2%
O=[N+]([O-])c1cccc(S(=O)(=O)N2CCN(c3nc(-c4cccs4)nc4ccccc34)CC2)c1,nt,-18.5%,nt,nt,3.2%,nt
COc1cccc(N(CC(=O)Nc2ccc3c(c2)OCO3)S(=O)(=O)c2ccccc2)c1,?,?,-13.3%,-10.3%,?,-21.6%
O=C(NCc1ccccc1)C(=O)NCC(c1cccs1)S(=O)(=O)c1ccccc1 (stereo unspecified),nt,-17.6%,nt,nt,-22.9%,nt
Cc1ccc([C@H]2C[C@@H](n3cc(-c4ccc(F)cc4)nn3)[C@H](O)CN2C(=O)c2cccs2)cc1,-5.9,14.6µM*,-18.6%,-10.1%,18.4µM*,nt
O=C(COc1ccc(Cl)cc1Cl)N(C1CCCCC1)C1CCS(=O)(=O)C1 (stereo unspecified),-9.7,-3.3%,0.0%,-1.0%,-4.7%,?
NS(=O)(=O)c1ccc(NC(=O)COC(=O)c2ncc(Cl)c(Cl)c2Cl)cc1,-62.3*,-15.8%,-5.1%,-6.2%,-13.6%,6.9%
CC(Cc1nnc(SCC(=O)O)n1N)c1ccccc1 (stereo unspecified),3.8,16.0%,-1.3%,3.5%,20.7%,4.6%
COc1cc(-c2n[nH]c(=S)n2-c2ccc(C)cc2)cc(OC)c1OC,-18.0,-16.5%,1.4%,-4.6%,16.4µM*,?
CC(=O)Nc1ccc(NC(=O)COC(=O)c2c(C)nn(-c3ccccc3)c2C)cc1,-2.2,?,-3.3%,-0.6%,?,-25.3%
O=C(CSc1nccn1Cc1ccc2c(c1)OCO2)Nc1ccccc1F,nt,-21.0%,nt,nt,1.3%,nt
COc1ccc(-n2cc(C(=O)NCc3ccccc3Cl)c3ccccc3c2=O)cc1,nt,0.6%,nt,nt,-15.4%,nt
Cc1cc(NC(=O)Cn2c(=O)oc3cc(S(=O)(=O)N4CCCC4)ccc32)ccc1Br,nt,14.6µM*,nt,nt,20.6µM*,nt
Cc1ccsc1/C=N/NC(=O)c1nnn(-c2nonc2N)c1CSc1ccccc1,6.3,16.1%,?,15.8%,-24.9%,?
O=C(Nc1cc(Cl)ccc1Cl)C1(c2cccs2)CCOCC1,nt,20.6µM*,nt,nt,16.4µM*,nt
O=C1c2ccccc2C(=O)N1CCCCN(C(=O)c1cccc([N+](=O)[O-])c1)c1ccc(Cl)cc1,-8.2,16.4µM*,-0.6%,-13.1%,20.6µM*,?
COc1ccc(NC(=O)Cn2ncc3c4ccccc4n(Cc4ccccc4)c3c2=O)cc1OC,nt,-13.7%,nt,nt,-5.3%,nt
CC(c1ccccc1)n1c(-c2ccccc2)n[nH]c1=S (stereo unspecified),nt,-29.7%,nt,nt,-17.0%,nt
COc1ccc(S(=O)(=O)N(C)C[C@H]2Oc3ccc(NC(=O)Nc4ccc5c(c4)OCO5)cc3C(=O)N([C@H](C)CO)C[C@@H]2C)cc1,0.0,?,-7.5%,-13.0%,20.6µM*,-13.1%
Cc1cc(C(=O)Cn2nc(C(=O)O)c3ccccc3c2=O)c(C)n1CCc1ccc(F)cc1,-4.8,?,-10.6%,?,16.4µM*,?
COc1ccc(C(=O)Nc2ccc3c(c2)CCCN3S(=O)(=O)c2ccc(C)cc2)c(OC)c1,nt,5.17µM*,nt,nt,5.8µM*,nt
COc1ccc(C(CNC(=O)c2oc3ccc(C)cc3c2C)N2CCCCC2)cc1 (stereo unspecified),9.7,?,10.6%,-3.9%,20.6µM*,-1.8%
SMILES,IL1B secr inh,TDP1 cell noCPT,HT1080-NT tox,HT1080 IDH1KD tx,DT40 TDP1 CPT,ELG1 repair inh
CSCCNC(=O)C1(C)CCN1C(=O)C/C=C/c1ccccc1 (stereo unspecified),-7.5,-12.5%,9.6%,-0.6%,-2.9%,nt
Cc1sc(NC(=S)NC(=O)C2CCCCC2)c(C(N)=O)c1C,16.7,-5.9%,-5.4%,-24.1%,-7.6%,?
CN(C)c1ccc(CN2CCC(C(=O)NC(c3ccc(F)cc3)c3ccc4ccccc4n3)CC2)cc1 (stereo unspecified),-54.0*,23.1µM*,14.6µM*,?,?,nt
CCCCNS(=O)(=O)c1cccc(NC(=O)[C@H]2C[C@H](O)[C@@H](CO)O2)c1,15.3,1.4%,12.3%,1.9%,-14.0%,nt
COCCn1ccc2c(OCC(=O)Nc3c(C)cc(C)cc3C)cccc2c1=O,nt,?,nt,nt,-16.0%,nt
Cc1ccc2nc(N/N=C/c3ccccc3C#N)nc(-c3ccccc3)c2c1,-73.2*,23.1µM*,1.2%,-6.0%,?,20.6µM*
COc1cc(C)c(NC(=O)Cc2ccsc2)cc1OC,12.3,3.5%,20.3%,-1.5%,-2.2%,12.5%
C=CS(=O)(=O)N(Cc1ccccc1Br)[C@H](CO)CC(C)C,?,10µM*,-12.3%,-19.7%,23.1µM*,nt
Cc1cc(S(=O)(=O)N2CCCC2)ccc1OCC(=O)N1CCOCC1,2.2,-4.9%,-0.8%,2.2%,-2.0%,5.4%
CC(O)CNCCCOc1cccc(Oc2ccccc2)c1 (stereo unspecified),-55.6*,16.4µM*,-0.7%,?,16.4µM*,9.8%
